ATXN2 expr inh: reduces ATXN2 reporter expression in HEK-293 cells. hit rate 0.72% among 360,000. HEK-293 ATXN2-luciferase reporter, luminescence, 24 h. AID 1745845. Potency, µM (top dose mostly 57 µM), most hits filed as inhibitors; note: nearly all actives have a fitted effect of over 55% in size
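qHTS (up to 57 uM final) was run with 24 h compound exposure of reporter cells at 37 °C. Each well was multiplexed: SteadyGlo luminescence measured ATXN2-luciferase expression after a fluorogenic Gly-Phe-AFC viability readout (25 uM final).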
ATXN viability: viability counter-screen for ATXN expression inhibitors. S2 cells (HEK-293 line with an ATXN2-luciferase reporter) viability, CellTiter-Fluor protease fluorescence, 24 h. Potency, µM (titrated, usually from 56.7 µM), most hits filed as cytotoxic. hit rate 0.49% among 400,000. AID 651635; note: nearly all actives have a fitted effect of over 40% in size
TGFb SMAD3 inh: TGF-b pathway inhibition. HepG2 CAGA-GFP TGF-b/SMAD3 reporter, GFP fluorescence, 18 h; TGF-beta stimulated, 500 pg/mL final. Potency, µM (series often up to 46.1 µM), actives largely listed as inhibitors. hit rate 1.2% among 410,000. AID 588855; note: nearly all actives have a fitted effect of over 65% in size
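Read-out: total well GFP (ex488/em500-530) summed from mean per-cell fluorescence. Cells: HEPG2 CAGA-GFP, 1% FBS DMEM, 18 h at 37 degrees C with 500 pg/mL final TGF-beta. Unstimulated wells served as the full-inhibition control; stimulated DMSO wells = 0%.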
HttQ103 aggreg: inhibitors of mutant huntingtin aggregate formation in PC12 cells | PC12 HttQ103-GFP aggregates, Acumen cytometry, 40 h | Potency, µM (titrated, usually from 46.1 µM), hits mostly inhibitors | hit rate 1.1% among 220,000 | AID 1688; note: nearly all actives have a fitted effect of over 60% in size
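PC12/HTTQ103-GFP, ecdysone-inducible; teb 100 nM; cpd qHTS titration; GFP aggregates read on laser cytometer, Ex 488/Em 500-530 nm.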
HepG2 tox: counter-screen for TGF-b inhibitors: cytotoxicity in HepG2 cells | AID 588856 | HepG2 CAGA-GFP viability, ATP luminescence, 18 h | hit rate 0.76% among 410,000 | Potency, µM (titrated, usually from 46.1 µM), hits mostly cytotoxic
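HepG2 CAGA-GFP cells (1000/well, DMEM with 1% FBS) received compound, then TGF-beta at 500 pg/mL final, and were incubated 18 hours at 37 degrees C. Viability was read by CellTiter-Glo luminescence. Media-only wells were set as complete cell-killing and DMSO as no toxicity.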
HTT cytoprotect: Huntington cell model cytoprotection by ATP luminescence; PC12 HTT-Q103 induced, cytoprotection, ATP luminescence, 40 h; Potency, µM (doses to about 56.4 µM), hits mostly activators; hit rate 0.14% among 230,000; note: nearly all actives have a fitted effect of over 45% in size
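Stable PC12 Q103-GFP cells in serum-supplemented, phenol red-free DMEM; induction by tebufenozide at 100 nM final; compound dose series; cell viability quantified luminescently from ATP.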
Hits are given with their value; 0 = inactive; ? = inconclusive; - = no result given; ! = not active in a repeat; [ ] = remark or other dose. Most compounds without a hit are left out; they make up all but 2.8% or so of the library. Calls come from the whole dose curve; as a rule, active = well fitted curve in the direction sought with a large enough effect; inconclusive = small, poorly fitted or top-dose-only effect, or another doubt; inactive = no such curve, though single readings can be large; an effect the other way counts as inactive or inconclusive.

SMILES	ATXN2 expr inh	ATXN viability	TGFb SMAD3 inh	HttQ103 aggreg	HepG2 tox	HTT cytoprotect
C[C@@H]1CN([C@@H](C)CO)C(=O)c2cc(NC(=O)Nc3ccc(F)cc3)ccc2O[C@@H]1CN(C)Cc1ccc(Oc2ccccc2)cc1	0	25µM	?	-	16µM	-
Cc1ccccc1NC1=CC(=O)CC(C)(C)C1	0	0	0	0	0	0[10 µM]
COc1ccc(-c2[nH]nc3nc(N4CCN(C(=O)c5ccoc5)CC4)cc(C(F)(F)F)c23)cc1	20µM	20µM	?	-	0	-
CN(C)c1cc[n+](CC(=O)c2ccc(-c3ccccc3)cc2)cc1	2.8µM	0	?	16µM	0	0
COc1ccc2c(c1)C(=O)[C@H](OC(=O)N[C@H](C)C1CCCCC1)[C@@H](c1ccc(OC)c(Br)c1)O2	-	-	-	-	-	0
C[C@@H]1CN([C@H](C)CO)C(=O)c2cccc(NC(=O)NC3CCCCC3)c2O[C@@H]1CN(C)C(=O)Nc1ccc(C(F)(F)F)cc1	?	22µM	?	-	18µM	-
Cc1ccnc2c(O)cccc12	-	-	3.5µM	-	4µM	-
CC[n+]1ccc(/C=C/c2ccc(N(C)C)cc2)c2ccccc21	?	8.9µM	6.3µM	?	0	0[10 µM]
CC(C)N(Cc1ccccc1)C(=O)c1cc2ccc3cccnc3c2[nH]1	-	-	11µM	-	0	-
CC(C)CC(=O)Nc1nc2ccc(S(C)(=O)=O)cc2s1	0	0	0	0[9.22 µM]	11µM	0[10 µM]
CN(C)c1ccc(/C=C/c2cc[n+]([O-])c3ccccc23)cc1	-	-	0	-	0	-
Cc1csc(NC(=O)C2CC(=O)N(Cc3ccco3)C2)n1 (stereo unspecified)	0	0	0	0.63µM	0	1.1µM
CCCCCCN1C[C@H](n2cc(-c3ccc(F)cc3)nn2)[C@@H](O)C[C@@H]1c1ccc(C)cc1	?	-	?	-	11µM	-
COc1ccc(C(=O)COC(=O)CCCC(=O)NC2CCCCC2)cc1	0	0	0	-	0	-
O=C(Nc1ccc(F)c(F)c1)c1cnn2c1NC(=C1CC1)C=C2C(F)(F)F	-	-	0	-	0	-
CC(=O)OC[C@@H]1O[C@@H](O/N=C2/C[C@@H](O)[C@@H](O)[C@@H]3[C@@H]4C(=O)N(c5cccc(Oc6ccccc6)c5)C(=O)[C@H]4CC[C@H]23)[C@H](OC(C)=O)[C@H](OC(C)=O)[C@@H]1OC(C)=O	-	-	-	-	-	0[10 µM]
CCC(=O)/C=C/C1C(C)=CCCC1(C)C (stereo unspecified)	-	-	-	-	-	0
Cc1ccc(OCCNC(=O)[C@H]2O[C@@H](n3ccc(N)nc3=O)[C@H](O)[C@@H]2O)cc1C	0	0	0	-	0	-
Cn1c(=O)oc2cc(S(=O)(=O)Nc3ccc(F)cc3)ccc21	0	0	0	-	4µM	-
O=C(O)CSCC(=O)Nc1ccc(C2CCCCC2)cc1	2.2µM	0	0	0	0	0
COc1cc(/C=C2/C(=O)c3cccc([N+](=O)[O-])c3C2=O)c(Br)cc1O	22µM	-	?	0	0	-
COC(=O)[C@@]1(Cc2ccccc2)[C@H]2c3cc(C(=O)N4CCCC4)n(Cc4ccc(C(F)(F)F)nc4)c3C[C@H]2CN1C(=O)c1ccccc1	-	-	-	-	-	0
CCOc1ccc(CNC(=O)c2ccc3c(c2)sc2nc(-c4ccc(OC)cc4)cn23)cc1	-	-	0	-	0	-
C[n+]1ccc(/C=C/c2ccc(F)cc2)c2ccccc21	-	-	0	-	0	-
O=C(CN1C2=NCCN2c2ccccc21)c1ccc2c(c1)OCO2	0	16µM	0	0	0	0[10 µM]
SMILES	ATXN2 expr inh	ATXN viability	TGFb SMAD3 inh	HttQ103 aggreg	HepG2 tox	HTT cytoprotect
C[C@]12c3[nH]c4cc(-c5ccco5)ccc4c3CCN1C(=O)[C@@H](CC(=O)NCC13CC4CC(CC(C4)C1)C3)C[C@@H]2C(=O)N1CCCCC1	?	?	?	-	0	-
CCCCc1nc2c(c3c1C[C@H](C)OC3)CN(C(=O)N[C@@H](C)c1ccccc1)CC2	-	-	-	-	-	0[10 µM]
CCOC(=O)c1nc2ccccc2c(=O)[nH]1	0	0	0	0[9.22 µM]	0	0[10 µM]
COc1ccc(CCC(C)NCCc2ccc(Cl)cc2Cl)cc1 (stereo unspecified)	-	-	?	-	16µM	-
CC1(C)CC2CC(C)(CN2S(=O)(=O)c2ccc(C(=O)Nc3ccc(S(=O)(=O)N4CCOCC4)cc3)cc2)C1 (stereo unspecified)	?	0	0	0	0	0[10 µM]
COc1cccc(-c2cccc(-c3nc(C(=O)NCc4ccc5c(c4)OCO5)cc4c3[C@H](CCO)N(S(=O)C(C)(C)C)C4)c2)c1 (stereo partly specified)	?	18µM	16µM	-	0	-
CC(=O)c1cc2ccccc2c2ccccc12	-	-	0	-	0	-
Cc1cccc(Cn2c(SCc3ccc(C(=O)NCCc4ccccc4)cc3)nc3ccncc32)c1	0	?	7.9µM	-	0	-
CCCCN(C)C(=O)c1ccc(Nc2nc(C(N)Cc3ccccc3)cs2)nc1 (stereo unspecified)	?	?	?	-	0	-
COc1ccc(Cl)cc1NC(=O)c1c(NCc2cccs2)sc2c1CCC(C)C2 (stereo unspecified)	?	?	?	-	0	-
COc1cc(NC(=O)c2cccc3c(-c4cnn(C)c4)coc23)cc(OC)c1OC	18µM	?	0	-	0	-
COc1ccc(CCNCC(O)COc2cccc(C)c2)cc1OC (stereo unspecified)	-	0	-	-	-	-
CC(C)(C)OC(=O)NCCCC[C@H](NC(=O)c1[nH]cnc1C(=O)Nc1ccc(Cl)cc1)C(=O)OC(C)(C)C	?	?	14.1µM	0[9.22 µM]	0	0[10 µM]
COc1ccc(CNCCC(c2ccc(C)cc2)c2ccco2)cc1 (stereo unspecified)	-	-	-	-	0	-
COc1ccc(C(=O)C=CNNC(=O)c2ccc(Cl)cc2)cc1	?	?	13µM	-	0	-
O=C(N/N=C\c1c(O)ccc2ccccc12)c1ccc(Cn2cccn2)o1	3.5µM	0	0	?	0	-
S=C(Nc1ccc(Cl)cc1)NC1CCCCC1	0	0	?	0[9.22 µM]	0	0[10 µM]
Cn1cc(S(=O)(=O)N2CCCCCC2)cc1C(=O)NCc1ccccc1Cl	0	0	5.01µM	-	0	-
CC(C)(C)c1ccc(Cn2c(Cc3ccccc3)nc3ccccc32)cc1	?	?	14µM	-	16µM	-
